Source: PubChem BioAssay (NCI)
Compounds without any hit were thinned out: in the full panel of roughly 79,000, 15% have a hit. Active and inactive are the calls of the source. No stated cut-off is given here; in the data, active means growth inhibition above about 70%; inactive means the rest.

Assays:
[1] = NCI Yeast Anticancer Drug Screen. Data for the rad52 strain (AID 147);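 further: 0% = growth of vehicle-treated control cultures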; settings: S. cerevisiae rad52 mutant growth inhibition, active compounds read high
How it was run: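 Yeast strain carrying a DNA damage repair alteration was exposed to test compounds. Growth inhibition was measured relative to vehicle-treated controls.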

[2] = NCI Yeast Anticancer Drug Screen. Data for the wt1 strain (AID 149);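 further: 0% = growth of vehicle-treated wt1 cultures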; settings: S. cerevisiae wt1 strain (SPY 50644) growth inhibition, active compounds read high
How it was run: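 Using yeast strain wt1, compound-induced growth inhibition was determined against vehicle-treated cultures.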

[3] = NCI Yeast Anticancer Drug Screen. Data for the rad50EPP+ strain (AID 151);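 further: 0% = growth of vehicle-treated control cultures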; settings: S. cerevisiae rad50 mutant strain, active compounds read high
How it was run: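 Yeast strain carrying rad50 alteration (rad50EPP+) exposed to compounds; growth inhibition measured relative to vehicle-treated controls.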

[4] = NCI Yeast Anticancer Drug Screen. Data for the mgt1 strain (AID 153); settings: S. cerevisiae mgt1 mutant growth inhibition, active compounds read high
How it was run: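 Yeast mgt1 strain (DNA repair/cell-cycle alteration panel) exposed to compounds; growth inhibition measured relative to vehicle-treated controls.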

[5] = NCI Yeast Anticancer Drug Screen. Data for the rad50 strain (AID 155);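 further: 0% = growth of vehicle-only cultures of the same strain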; settings: S. cerevisiae rad50 strain growth inhibition, active compounds read high
How it was run: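 Relative growth inhibition (compound vs vehicle) was measured in yeast with a defined repair-gene alteration.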

[6] = NCI Yeast Anticancer Drug Screen. Data for the mec2-1 strain (AID 157); settings: S. cerevisiae mec2-1 strain, active compounds read high
How it was run: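 mec2-1 yeast strain, carrying an alteration in DNA damage repair or cell cycle control, was exposed to compounds; growth inhibition was measured relative to vehicle-treated controls.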

[7] = NCI Yeast Anticancer Drug Screen. Data for the rad14 strain (AID 159);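 further: 0% = growth of vehicle-treated control cultures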; settings: S. cerevisiae rad14 strain growth inhibition, active compounds read high
How it was run: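 Screen for anticancer potential: a yeast strain altered in DNA damage repair is grown with compound, and reduced growth is quantified against vehicle controls.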

[8] = NCI Yeast Anticancer Drug Screen. Data for the sgs1 mgt1 strain (AID 161);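 further: 0% = growth of cultures given vehicle only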; settings: S. cerevisiae sgs1 mgt1 strain, active compounds read high
How it was run: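 Percent growth inhibition was derived by comparing compound-exposed mutant yeast with vehicle-exposed cultures. The strain carries alterations in DNA damage repair.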

[9] = NCI Yeast Anticancer Drug Screen. Data for the CLN2oe strain (AID 163);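 further: 0% = growth of vehicle-only control cultures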; settings: S. cerevisiae CLN2oe strain, active compounds read high
How it was run: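 Yeast cells carrying a defined cell-cycle control alteration were exposed to test compounds. Growth inhibition was scored against vehicle-treated control cultures.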

[10] = NCI Yeast Anticancer Drug Screen. Data for the cln2 rad14 strain (AID 165);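 further: 0% = growth equal to vehicle treated cultures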; settings: S. cerevisiae cln2 rad14 strain, active compounds read high
How it was run: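 Yeast carrying cln2 and rad14 alterations (cell cycle control and DNA damage repair) were exposed to compounds. Growth inhibition was measured against vehicle-treated controls.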

[11] = NCI Yeast Anticancer Drug Screen. Data for the bub3 strain (AID 167); settings: S. cerevisiae bub3 mutant strain, active compounds read high
How it was run: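 Screening used yeast with an engineered genetic alteration affecting cell cycle control. Compound-exposed cultures were compared with vehicle cultures, and reduced growth was taken as inhibition.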

[12] = NCI Yeast Anticancer Drug Screen. Data for the wt2 strain (AID 169);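 further: 0% = growth of vehicle-treated yeast cultures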; settings: S. cerevisiae wt2 strain growth inhibition, active compounds read high
How it was run: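 Yeast cells were exposed to test compounds, and growth inhibition was measured relative to vehicle-treated controls.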

[13] = NCI Yeast Anticancer Drug Screen. Data for the sgs1 strain (AID 173);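 further: 0% = growth of vehicle-only control cultures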; settings: S. cerevisiae sgs1 mutant, active compounds read high
How it was run: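 Yeast mutant strains carrying defined defects in DNA damage repair or cell cycle control were exposed to test compounds. Growth inhibition was scored against vehicle-treated controls.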

[14] = NCI Yeast Anticancer Drug Screen. Data for the mlh1 rad18 strain (AID 175); settings: S. cerevisiae mlh1 rad18 strain growth inhibition, active compounds read high
How it was run: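 Growth inhibition of the yeast strain was measured after compound exposure and expressed relative to vehicle-treated controls. The strain carries defined defects in DNA damage repair.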

[15] = NCI Yeast Anticancer Drug Screen. Data for the mlh1 strain (AID 171);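 further: 0% = growth of vehicle-treated control cultures of the same strain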; settings: S. cerevisiae mlh1 strain growth inhibition, active compounds read high
How it was run: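 Yeast carrying a defined genetic alteration in DNA damage repair or cell cycle control were exposed to test compounds. Growth inhibition was measured relative to vehicle-treated controls.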

[16] = NCI Yeast Anticancer Drug Screen. Data for the rad18 strain (AID 177); settings: S. cerevisiae rad18 mutant growth inhibition, active compounds read high
How it was run: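 Yeast carrying a defined DNA damage repair alteration were exposed to compounds. Growth inhibition was expressed relative to vehicle-treated controls.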

[17] = at 5.0 µM (retest, dose inferred, filed as 0.5)
[18] = at 50.0 µM (retest, dose inferred, filed as 5.0)

Measured: growth inhibition

N#C/C(=C1C=C(Br)/C(=N\O)C=C\1Cl)c1cccc2ccccc12
active: [1]; at 11.0 µM 94% | [1]; at 33.0 µM 93% | [1]; at 100.0 µM 95% | [2]; at 11.0 µM 84% | [2]; at 33.0 µM 86% | [2]; at 100.0 µM 96% | [3]; at 100.0 µM 88% | [4]; at 11.0 µM 79% | [4]; at 33.0 µM 85% | [4]; at 100.0 µM 97% | [5]; [17] 99% | [5]; at 11.0 µM 91% | [5]; at 33.0 µM 87% | [5]; [18] 98% | [5]; at 50.0 µM 89.2% | [5]; at 100.0 µM 94% | [6]; [17] 100% | [6]; at 11.0 µM 89% | [6]; at 33.0 µM 91% | [6]; [18] 98% | [6]; at 50.0 µM 90.7% | [6]; at 100.0 µM 94% | [7]; at 33.0 µM 70% | [7]; at 100.0 µM 96% | [8]; [18] 96% | [9]; at 33.0 µM 86% | [9]; at 100.0 µM 93% | [10]; [18] 95% | [11]; at 11.0 µM 94% | [11]; at 33.0 µM 93% | [11]; [18] 93% | [11]; at 100.0 µM 95% | [12]; at 11.0 µM 87% | [12]; at 33.0 µM 90% | [12]; at 100.0 µM 97% | [13]; at 11.0 µM 82% | [13]; at 33.0 µM 92% | [13]; at 100.0 µM 95% | [14]; [17] 100% | [14]; [18] 98% | [14]; at 50.0 µM 89.3%
inactive: [1]; at 1.2 µM 15% | [1]; at 3.7 µM 16% | [2]; at 1.2 µM -1% | [2]; at 3.7 µM 4% | [3]; at 1.2 µM 18% | [3]; at 3.7 µM 36% | [3]; at 11.0 µM 63% | [3]; at 33.0 µM 55% | [4]; at 1.2 µM 11% | [4]; at 3.7 µM 4% | [5]; at 1.2 µM 28% | [5]; at 3.7 µM 44% | [6]; at 1.2 µM 2% | [6]; at 3.7 µM 18% | [7]; at 1.2 µM -14% | [7]; at 3.7 µM -10% | [7]; at 11.0 µM 55% | [8]; [17] 5% | [9]; at 1.2 µM -15% | [9]; at 3.7 µM 27% | [9]; at 11.0 µM 63% | [10]; [17] 25% | [11]; at 1.2 µM 33% | [11]; at 3.7 µM 49% | [11]; [17] 59% | [12]; at 1.2 µM 0% | [12]; at 3.7 µM 7% | [13]; at 1.2 µM 15% | [13]; at 3.7 µM 18%

O=c1[nH]c2ccccc2c2nc3ccccc3n12
active: [1]; at 33.0 µM 72% | [1]; at 100.0 µM 70% | [3]; at 33.0 µM 90% | [3]; at 100.0 µM 92% | [5]; at 11.0 µM 77% | [5]; at 33.0 µM 78% | [5]; [18] 94% | [5]; at 100.0 µM 88% | [6]; [18] 97% | [11]; [18] 74% | [14]; [18] 86%
inactive: [1]; at 1.2 µM -43% | [1]; at 3.7 µM -34% | [1]; at 11.0 µM 8% | [2]; at 1.2 µM -39% | [2]; at 3.7 µM -44% | [2]; at 11.0 µM -8% | [2]; at 33.0 µM 3% | [2]; at 100.0 µM -17% | [3]; at 1.2 µM 10% | [3]; at 3.7 µM 16% | [3]; at 11.0 µM 48% | [4]; at 1.2 µM -34% | [4]; at 3.7 µM -14% | [4]; at 11.0 µM 26% | [4]; at 33.0 µM 40% | [4]; at 100.0 µM 8% | [5]; at 1.2 µM -17% | [5]; at 3.7 µM -6% | [5]; [17] 51% | [5]; at 50.0 µM 15.6% | [6]; at 1.2 µM -48% | [6]; at 3.7 µM -50% | [6]; [17] 62% | [6]; at 11.0 µM -41% | [6]; at 33.0 µM -42% | [6]; at 50.0 µM 12.7% | [6]; at 100.0 µM 12% | [7]; at 1.2 µM -39% | [7]; at 3.7 µM -43% | [7]; at 11.0 µM -50% | [7]; at 33.0 µM 7% | [7]; at 100.0 µM -8% | [8]; [17] -17% | [8]; [18] 22% | [9]; at 1.2 µM 12% | [9]; at 3.7 µM -2% | [9]; at 11.0 µM 15% | [9]; at 33.0 µM 40% | [9]; at 100.0 µM 26% | [10]; [17] 33% | [10]; [18] 59% | [11]; at 1.2 µM -11% | [11]; at 3.7 µM 5% | [11]; [17] 45% | [11]; at 11.0 µM 11% | [11]; at 33.0 µM 60% | [11]; at 100.0 µM 42% | [12]; at 1.2 µM -53% | [12]; at 3.7 µM -47% | [12]; at 11.0 µM -47% | [12]; at 33.0 µM -15% | [12]; at 100.0 µM 26% | [15]; at 1.2 µM -40% | [15]; at 3.7 µM -22% | [15]; at 11.0 µM -14% | [15]; at 33.0 µM 38% | [15]; at 100.0 µM 37% | [13]; at 1.2 µM -43% | [13]; at 3.7 µM -58% | [13]; at 11.0 µM -64% | [13]; at 33.0 µM 23% | [13]; at 100.0 µM -14% | [14]; [17] 49% | [14]; at 50.0 µM 47.1% | [16]; at 1.2 µM -29% | [16]; at 3.7 µM -22% | [16]; at 11.0 µM -20% | [16]; at 33.0 µM 27% | [16]; at 100.0 µM 9%
